This is one part of a sample in which hits are shown more often than they occur.
mHTT-CaM PPI inh – mutant huntingtin-calmodulin interaction inhibitors – biochemical, AlphaScreen, primary screen; AlphaScreen His-mHTT/GST-CaM binding, luminescence; P42858; AID 1671202, 2021; inhibition, % at 15 µM; 3.6% of 190,000 active
Pf apPOL block – Pf-apPOL inhibitors, biochemical, fluorescence; Plasmodium falciparum apicoplast DNA polymerase (apPOL); Recombinant Pf-apPOL, molecular beacon fluorescence, 1.5 h; inhibition, % at 10 µM; 0.25% of 210,000 active
A number is an active result; i = inactive; nt = no result shown; + = active, no number. Cut-off read from the data, not from the text of the source: active = inhibition above about 50%; inactive = the rest.

SMILES	mHTT-CaM PPI inh	Pf apPOL block
CC(C)CN1CCn2cc(C(=O)N3CCN(c4ccccc4F)CC3)nc2C1	i	i
COc1ccccc1OCC(=O)NCCCc1ccc(N(C)C)cc1	i	i
Cc1cc(C)cc(NC(=O)Cn2[nH]c3c(cnc4ccc(F)cc43)c2=O)c1	i	i
COc1cc(NC(=O)CCCn2nc([N+](=O)[O-])c(Br)c2C)cc(OC)c1OC	i	i
Cc1ccnc(NC(c2cccc([N+](=O)[O-])c2)c2ccc3cccnc3c2O)c1 (stereo unspecified)	100.0	i
Cc1cccc(-n2nc(C)c3sc(N4CCCN(C(=O)C5CCCCC5)CC4)nc32)c1	67.8	i
Cc1c(C(=O)NCC2CCC(C(=O)O)CC2)c(=O)oc2ccccc12 (stereo unspecified)	i	i
Cc1ccc(CNC(=O)N2CCC3(CC2)CC(=O)c2ccccc2O3)cc1	i	i
CCc1cc(-c2onc(C)c2-c2ccc(OC)cc2)c(O)cc1OC	i	i
Cc1ccc(C(=O)N2N=C(c3ccc(Cl)cc3)CC2(O)C(F)(F)F)cc1 (stereo unspecified)	i	i
Cn1ccc2c(-c3ccc(F)cc3F)cc3c(c21)C1CCC3O1 (stereo unspecified)	i	i
Cc1ccnc(N2CCC(C(=O)Nc3ccc(CN4CCC(C)CC4)cc3)CC2)n1	i	i
N#CC1=C(N)OC2=C(C(=O)CC(c3ccccc3)C2)C1c1ccc(Cl)cc1Cl (stereo unspecified)	69	i
CCOc1ccc(C(=O)Nc2ccc(N(CC)CC)cc2)cc1[N+](=O)[O-]	i	i
COc1cc(C(CC(=O)N2CCCC2)c2c(OC)cc(OC)c3ccc(=O)oc23)cc(OC)c1OC (stereo unspecified)	i	i
N#Cc1ccccc1Nc1sc(C(=O)c2ccccc2)c(N)c1C(N)=O	i	i
COc1ccc(NC(=O)Cn2c(=O)oc3cc(Cl)ccc32)cc1	i	i
Cc1c(NC(=O)c2ncn[nH]2)cccc1-c1nc2cc(Cl)ccc2o1	53	i
Cc1ccc(NC(=O)C2c3ccccc3C(=O)N(C)C2c2c[nH]c3ccccc23)c(Cl)c1 (stereo unspecified)	87	i
C/C(Nc1ccccc1O)=C1/C(=O)CC2C1C2(C)C (stereo unspecified)	i	i
COc1ccccc1N1CCN(S(=O)(=O)c2ccc(C)cc2)C(C)C1=O (stereo unspecified)	i	i
O=C1c2ccccc2-c2c1cccc2C(=O)N1CCN(c2ccc(Cl)cc2)CC1	100	i
CN(C)C(=O)c1csc(N2CCN(c3cccc(Cl)c3)CC2)n1	52.9	i
O=C(c1ccccc1Cl)N1CCN(c2cccc(Cl)c2)CC1	i	i
Cc1cc(NCc2ccc([N+](=O)[O-])cc2)ccc1Br	58	i
SMILES	mHTT-CaM PPI inh	Pf apPOL block
Cc1cc(O)c2c(c1)OC(=Cc1ccccc1F)C2=O	i	i
CC(=O)c1c(C)oc(C)c1C(C)=O	i	i
CCN1CCN(c2ncc3c(n2)CCN(CCc2ccccc2)C3)CC1	97	i
O=C1CC(c2cccs2)CC2=C1C(c1ccc(F)cc1)Nc1ccccc1N2 (stereo unspecified)	i	i
O=C(Nc1c2c(nn1-c1ccccc1)CSC2)c1cccs1	i	i
COc1cccc(-c2nc(C3CCN(C(=O)Cc4c[nH]c5ccccc45)CC3)no2)c1	65	i
CC(C)(C)N=C1Nc2ccccc2NC12CCCN(C(=O)Nc1ccc3c(c1)OCCO3)C2 (stereo unspecified)	94	i
CC(=O)NC1=NC(=O)/C(=C/c2ccc(F)cc2)S1	i	i
CCCN1C(=O)Cc2cc(C(=O)N3CCN(c4cccc(C)c4C)CC3)ccc21	55	i
COc1ccc(/C=C2/C(=O)N(c3ccc(Cl)c(Cl)c3)N=C2C)cc1OC	i	i
O=S(=O)(c1cccnc1)N1CCCCC1c1nncn1CC1CC1 (stereo unspecified)	i	i
COc1ccc(C(CC(=O)N2CCCC2)c2c(OC)cc(OC)c3ccc(=O)oc23)cc1 (stereo unspecified)	i	i
O=C(Cc1ccc(Cl)cc1)N1CCc2[nH]cnc2C1c1ccccn1 (stereo unspecified)	90.9	i
COc1cc(/C=C2\C(=O)ON=C2C)cc(Cl)c1OCc1ccccc1	91	i
Cn1ccc2c(-c3cccc4ccccc34)cc3c(c21)C1CCC3O1 (stereo unspecified)	i	i
Cc1ccnc(N2CCCC(C(=O)N3CCN(c4ncccn4)CC3)C2)n1 (stereo unspecified)	i	i
CN(C)c1ccc(/C=C/C=N/NC2=NS(=O)(=O)c3ccccc32)cc1	+	nt
N#CC1=C(N)Oc2n[nH]c(-c3ccc(Cl)c(Cl)c3)c2C1c1ccc(O)c(O)c1 (stereo unspecified)	99	i
COc1ccc2nsnc2c1	nt	i

Screening results deposited in PubChem BioAssay by University of Kansas High Throughput Screening Laboratory.
